Laboratory results as given in PubChem BioAssay.
Activity calls are given as the source filed them.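 The calls were made as follows, unless noted: active = luciferase signal above three times the same-plate solvent-only control wells; inactive = the rest.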

Tests used:
[1] = target: 6-phosphogluconate dehydrogenase, decarboxylating (Homo sapiens) (UniProt P52209); assay: 6PGD enzyme inhibitors, primary screen, biochemical, human, recombinant enzyme, NADPH absorbance (AID 1159550;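 active = at least 20% inhibition of 6-phosphogluconate dehydrogenase activity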); conditions: recombinant 6PGD, NADPH absorbance 341 nm; at 10 µM; stronger effect = higher value
Sequence of 6-phosphogluconate dehydrogenase, decarboxylating (Homo sapiens) (P52209 whole entry, looked up): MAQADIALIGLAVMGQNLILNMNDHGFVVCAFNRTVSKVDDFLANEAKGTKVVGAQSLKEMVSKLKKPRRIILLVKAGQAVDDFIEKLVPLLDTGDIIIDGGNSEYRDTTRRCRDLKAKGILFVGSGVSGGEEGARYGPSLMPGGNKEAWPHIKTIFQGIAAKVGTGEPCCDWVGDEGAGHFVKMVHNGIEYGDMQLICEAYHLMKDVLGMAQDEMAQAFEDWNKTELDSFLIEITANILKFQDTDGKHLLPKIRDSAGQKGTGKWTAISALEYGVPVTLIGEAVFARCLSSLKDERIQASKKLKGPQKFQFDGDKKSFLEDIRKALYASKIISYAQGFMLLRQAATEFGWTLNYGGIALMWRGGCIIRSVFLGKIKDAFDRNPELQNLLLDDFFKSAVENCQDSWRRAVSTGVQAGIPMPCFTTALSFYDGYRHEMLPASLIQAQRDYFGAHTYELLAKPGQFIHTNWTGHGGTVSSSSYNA

[2] = differential killing of epithelial or mesenchymal cells, primary screen, imaging, PC-3E GFP, TEM4-18 mCherry, co-culture (AID 1345086;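 active = compounds killing one labelled cell type while sparing the other, by normalised counts and ratio limits, not self-fluorescent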;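 as to all read-outs here: cells exposed to compound for 72 h before imaging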;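 as to red/green cell ratio (normalised): normalised mesenchymal count divided by normalised epithelial count so high means epithelial killing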); conditions: imaging cell counts, at 1 µM; for red/green cell ratio (normalised): actives lie on both sides, counts scaled to control wells, 1 = unselective
[3] = target: Mitogen-activated protein kinase 7 (Homo sapiens) (UniProt Q13164); assay: ERK5 transactivation activators in reporter cells, primary screen, cell-based, HTS (AID 1508626); conditions: HeLa Gal4-ERK5 transactivation, 18 h, at 5 µM, stronger effect = higher value;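 also: luciferase driven by Gal4-ERK5 fusion binding five Gal4 sites before minimal TATA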
Sequence of Mitogen-activated protein kinase 7 (Homo sapiens) (Q13164 whole entry, looked up, the tested form may be a part): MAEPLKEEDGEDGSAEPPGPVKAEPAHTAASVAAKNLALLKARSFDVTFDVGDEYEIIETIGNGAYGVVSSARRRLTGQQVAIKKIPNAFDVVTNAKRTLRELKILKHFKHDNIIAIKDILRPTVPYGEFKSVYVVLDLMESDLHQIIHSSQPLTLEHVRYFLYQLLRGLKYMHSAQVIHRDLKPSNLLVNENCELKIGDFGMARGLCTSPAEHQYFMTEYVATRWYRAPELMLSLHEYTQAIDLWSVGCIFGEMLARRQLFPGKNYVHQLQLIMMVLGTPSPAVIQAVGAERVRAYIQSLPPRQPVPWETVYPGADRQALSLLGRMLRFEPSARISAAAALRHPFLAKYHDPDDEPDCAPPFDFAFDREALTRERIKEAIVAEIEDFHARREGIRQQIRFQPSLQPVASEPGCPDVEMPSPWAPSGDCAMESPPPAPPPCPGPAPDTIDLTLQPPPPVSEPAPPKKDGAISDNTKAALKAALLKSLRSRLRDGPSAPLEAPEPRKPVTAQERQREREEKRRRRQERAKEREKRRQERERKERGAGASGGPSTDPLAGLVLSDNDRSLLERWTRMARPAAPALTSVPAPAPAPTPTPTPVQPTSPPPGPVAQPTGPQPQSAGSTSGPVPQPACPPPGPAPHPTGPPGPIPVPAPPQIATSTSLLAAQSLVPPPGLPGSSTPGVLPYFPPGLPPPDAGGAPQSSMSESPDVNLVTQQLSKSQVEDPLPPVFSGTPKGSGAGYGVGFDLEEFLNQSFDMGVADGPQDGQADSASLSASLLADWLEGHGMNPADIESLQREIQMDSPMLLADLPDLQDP

[4] = measured here: epithelial PC-3E GFP cell survival
[5] = measured here: mesenchymal TEM4-18 mCherry cell survival

Structure (SMILES) | inhibition [1] | red/green cell ratio (normalised) [2] | normalised cell number [2, 4] | normalised cell number [2, 5] | luciferase signal [3]
O=c1c(-c2cc(O)c(O)c(O)c2)coc2cc(O)c(O)c(O)c12 | 29.2% (active) | 0.99 (inactive) | 1.01 | 1 | 220 AU (active)
C=C1C(=O)O[C@@H]2C[C@@]3(C)CCC[C@H](C)C3=C[C@H]12 | 8.8% (inactive) | 1.12 (inactive) | 0.81 | 0.9 | 84 AU (inactive)
Cc1cc(=O)oc2c(O)c(O)ccc12 | -1.28% (inactive) | 1.02 (inactive) | 0.87 | 0.89 | 44 AU (inactive)
O=C(O)C1(O)C[C@@H](O)C(O)[C@H](O)C1 (stereo not given in full) | 5.01% (inactive) | 0.8 (inactive) | 1.27 | 1.02 | 12 AU (inactive)
C=CC(C)(O)CC/C=C(\C)CCC=C(C)C (stereo not given) | -3.52% (inactive) | 1.02 (inactive) | 0.95 | 0.98 | 68 AU (inactive)
C=CC(C1=CC(=O)C(OC)=CC1=O)c1ccccc1 (stereo not given) | -2.35% (inactive) | 1.14 (inactive) | 0.95 | 1.08 | 60 AU (inactive)
COc1ccc(C(=O)/C=C/c2ccccc2)cc1 | 8.83% (inactive) | 1.17 (inactive) | 0.89 | 1.04 | 88 AU (inactive)
C=CC(C1=CC(=O)C(OC)=CC1=O)c1ccc(O)cc1 (stereo not given) | 1.39% (inactive) | 0.91 (inactive) | 1.05 | 0.95 | 136 AU (inactive)
COc1ccc(-c2coc3c(OC)c(OC)cc(O)c3c2=O)cc1 | -3.95% (inactive) | 1.01 (inactive) | 1.18 | 1.19 | 56 AU (inactive)
CC(C)c1ccc2c(c1)CCC1[C@](C)(CN)CCC[C@]21C (stereo not given in full) | 0.884% (inactive) | 0.87 (inactive) | 0.95 | 0.83 | 48 AU (inactive)
CC1=C(/C=C/C(C)=C/C=C/C(C)=C/C=C/C=C(C)/C=C/C=C(C)/C=C/C(=O)[C@]2(C)C[C@@H](O)CC2(C)C)C(C)(C)C[C@H](O)C1 | 1.92% (inactive) | 1.16 (inactive) | 0.85 | 0.98 | 20 AU (inactive)
COc1c(O)cccc1O | -5.16% (inactive) | 0.77 (inactive) | 0.96 | 0.74 | 76 AU (inactive)
C=C(C)[C@H]1COc2cc3oc(=O)ccc3cc2O1 | 5.71% (inactive) | 0.95 (inactive) | 1.17 | 1.11 | 44 AU (inactive)
O=C(O)C1=C[C@@H](O)[C@@H](O)[C@H](O)C1 | 9.48% (inactive) | 1.05 (inactive) | 0.91 | 0.95 | 88 AU (inactive)
Cn1c(=O)[nH]c(=O)c2[nH]cnc21 | 5.61% (inactive) | 0.93 (inactive) | 1.22 | 1.13 | 52 AU (inactive)
COc1ccc2c(c1)OC/C(=C\c1ccc(OC)c(O)c1)C2=O | -46% (inactive) | 0.99 (inactive) | 0.74 | 0.74 | 88 AU (inactive)
CCOC(=O)c1c(C)cc(O)cc1O | 0.669% (inactive) | 0.99 (inactive) | 0.99 | 0.99 | 72 AU (inactive)
Cc1ccc2c(c1)CC[C@H]1CC(=O)CC[C@]21C | -2.97% (inactive) | 1.02 (inactive) | 1.12 | 1.14 | 16 AU (inactive)
COc1ccc2c(c1)OC1(O)COc3cc(OC)c(OC)cc3C1=C2 (stereo not given) | -7.74% (inactive) | 1.07 (inactive) | 1.01 | 1.09 | 108 AU (inactive)
C#CCCCCCCCCCCCC(O)CC(O)COC(C)=O (stereo not given) | 8.03% (inactive) | 0.83 (inactive) | 1.1 | 0.91 | 60 AU (inactive)
O=C1c2ccccc2C(=O)c2c(O)c(O)cc(O)c21 | 17.9% (inactive) | 1.09 (inactive) | 0.94 | 1.02 | 100 AU (inactive)
COc1ccc(-c2oc3ccccc3c(=O)c2O)cc1OC | 8.6% (inactive) | 0.86 (inactive) | 1.06 | 0.91 | 52 AU (inactive)
CC1=CCc2c(cc3oc(C)cc(=O)c3c2O)OC1 | 0.892% (inactive) | 1.1 (inactive) | 1.02 | 1.12 | 16 AU (inactive)
CC(=O)c1c(O)cc(O)cc1O | -5.07% (inactive) | 1.24 (inactive) | 0.74 | 0.92 | 44 AU (inactive)
COc1cc(O)c2c(=O)cc(C)oc2c1CC=C(C)C | 12.4% (inactive) | 1.22 (inactive) | 0.96 | 1.17 | 36 AU (inactive)
CC1=C2C(O)C(=O)OC3CC4C(C)(C)C(=O)C=C[C@]4(C)C(CC1)[C@]23C (stereo not given in full) | -6.52% (inactive) | 1.05 (inactive) | 0.98 | 1.02 | 144 AU (active)
CC(=O)O[C@H]1C[C@@H](OC(C)=O)C(C)(C)C2CC(=O)[C@]3(C)C(CC[C@@]4(C)[C@H](c5ccoc5)OC(=O)[C@H]5O[C@]543)[C@]21C (stereo not given in full) | 6.24% (inactive) | 0.93 (inactive) | 0.94 | 0.87 | 16 AU (inactive)

Structure (SMILES) | inhibition [1] | red/green cell ratio (normalised) [2] | normalised cell number [2, 4] | normalised cell number [2, 5] | luciferase signal [3]
CCC(C)C(NC)C(=O)O (stereo not given) | -6.91% (inactive) | 1.02 (inactive) | 1.08 | 1.11 | 68 AU (inactive)
CC12CCCC(O)(C1)C1CC(C)(C)C1CC2 (stereo not given) | -1.62% (inactive) | 0.85 (inactive) | 1.27 | 1.07 | 128 AU (inactive)
O=C1C=CC2=C3c4cc(O)c(O)cc4CC3(O)COC2=C1O (stereo not given) | 27.6% (active) | 0.83 (inactive) | 1.07 | 0.89 | 32 AU (inactive)
COc1cc(C)c(C(=O)Oc2cc(C)c(C(=O)O)c(O)c2C)c(OC)c1C | 17.4% (inactive) | 1.11 (inactive) | 0.88 | 0.98 | 92 AU (inactive)
COc1c(-c2coc3cc4c(cc3c2=O)CC(O)C(C)(C)O4)ccc2c1C=CC(C)(C)O2 (stereo not given) | -4.11% (inactive) | 0.82 (inactive) | 1.08 | 0.88 | 24 AU (inactive)
CC1=CC2C(CC1=O)C(C)=CCC2C(C)C (stereo not given) | 2.64% (inactive) | 1.21 (inactive) | 1.06 | 1.28 | 24 AU (inactive)
CC(=O)OC1CCC23CC1(C)CCC2C(C)(C)CC3OC(C)=O (stereo not given) | -1.38% (inactive) | 1.04 (inactive) | 1.07 | 1.11 | 80 AU (inactive)
CC1=CC(=O)C(C(C)C)=CC1=O | -9.74% (inactive) | 0.97 (inactive) | 0.99 | 0.96 | 24 AU (inactive)
COc1cc(O)c(C(C)=O)c(OC)c1 | 0.271% (inactive) | 0.74 (inactive) | 1.02 | 0.75 | 8 AU (inactive)
Cc1cc(O)c(C)c(O)c1C(=O)O | -9.88% (inactive) | 0.88 (inactive) | 1.09 | 0.97 | 72 AU (inactive)
CCOc1ccc(C(=O)c2ccc(O)c(O)c2O)cc1 | -12.8% (inactive) | 0.88 (inactive) | 0.99 | 0.87 | 104 AU (inactive)
Nc1ccccc1C(=O)CC(N)C(=O)O (stereo not given) | -2.44% (inactive) | 1.23 (inactive) | 0.56 | 0.69 | 68 AU (inactive)
COC(=O)c1c(C)cc(OC(=O)c2c(C)cc(O)c(C=O)c2O)c(C)c1O | 1.13% (inactive) | 0.78 (inactive) | 1.24 | 0.97 | 12 AU (inactive)
CC(C)=CCC/C(C)=C/CC/C(C)=C/CO | 1.99% (inactive) | 0.89 (inactive) | 1.03 | 0.91 | 88 AU (inactive)
CC(=O)O[C@H]1CCC2(C)C3=C(CCC2C1(C)C)[C@]1(C)CCC(C(C)CCC=C(C)C)[C@@]1(C)CC3 (stereo not given in full) | 12.8% (inactive) | 0.97 (inactive) | 0.86 | 0.83 | 52 AU (inactive)
COc1ccc(-c2cc(=O)c3c(OC(C)=O)cc(OC(C)=O)cc3o2)cc1 | -1.6% (inactive) | 0.89 (inactive) | 1.06 | 0.95 | 60 AU (inactive)
COC(=O)[C@@H]1OC(=O)C2OC23[C@@]1(C)CCC1[C@]2(C)C(C[C@@H](O)[C@]13C)C(C)(C)[C@H](OC(C)=O)C[C@@H]2OC(C)=O (stereo not given in full) | -0.817% (inactive) | 0.93 (inactive) | 1.09 | 1.02 | 64 AU (inactive)
CCCCCC1C(=O)CCC1CC(=O)O (stereo not given) | -5.33% (inactive) | 0.91 (inactive) | 0.07 | 0.07 | 56 AU (inactive)
COC(=O)c1c(OC)cc2c(c1C)Oc1c(Cl)c(O)c(Cl)c(C)c1C(=O)O2 | -6.18% (inactive) | 1.02 (inactive) | 1.07 | 1.1 | 56 AU (inactive)
Cc1cc(O)c(C=O)c2c1C(=O)Oc1c(C)c(O)c3c(c1O2)C(O)OC3=O (stereo not given) | 7.31% (inactive) | 0.95 (inactive) | 1.01 | 0.96 | 136 AU (inactive)
C=C1C2CC[C@@]3(C)[C@H](c4ccoc4)OC(=O)C[C@]13O[C@H]1CC(O)C(C)(C)C(CC(=O)OC)[C@@]21C (stereo not given in full) | 24.1% (active) | 1.02 (inactive) | 0.98 | 1 | 16 AU (inactive)
Cc1cc(O)c(C=O)c(O)c1C(=O)O | 15% (inactive) | 0.84 (inactive) | 1.14 | 0.95 | 120 AU (inactive)
C=CCSCC=C | -1.41% (inactive) | 1.04 (inactive) | 1.02 | 1.06 | 20 AU (inactive)
C=C1CCC2C(CC2(C)C)C(=O)CCC1O (stereo not given) | 28.4% (active) | 1.02 (inactive) | 0.93 | 0.96 | 132 AU (inactive)
COc1cc(OC)c2c(=O)c(-c3ccc4c(c3)OCO4)coc2c1 | 7.77% (inactive) | 1.06 (inactive) | 1.13 | 1.2 | 92 AU (inactive)
COc1ccc(C(=O)CC(=O)O)c2c1C=CC(C)(C)O2 | 10.2% (inactive) | 0.95 (inactive) | 0.98 | 0.93 | 60 AU (inactive)
